The panel holds about 83,000 compounds, 20% with a hit somewhere; the sample as a whole holds those more often.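 Plates (96-well) were seeded with cells, treated with compound at one concentration, and incubated for 48 hours before percent growth was determined.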 The source made the active and inactive calls. Rule for the calls: active = growth percent below 10; inactive = the rest.

For the first assay, the system named is OVCAR-5 ovarian. Kind of assay: NCI-60 one-dose screen, 48 h (100 = growth as untreated, 0 = no growth, -100 = all killed). The settings on record: 10 µM unless noted.
`CSc1nc(N)n2nccc2n1`: the growth is 114% (inactive).
Same read-out and setting: under `Cc1nnc(-c2cc3c(ccc4ccccc43)oc2=O)c2cn(-c3ccc(Cl)cc3)nc12` stands 108% (inactive); under `COc1ccc(CNCCCN2C(=O)c3ccc4c5c(ccc(c35)C2=O)C(=O)N(CCCNCc2ccc(OC)c(OC)c2OC)C4=O)c(OC)c1OC`, -55.4% (active).
Still for that read-out and setting: under `CCCCCCCCCCCCOC(=N)N(C)C` stands 99.4% (inactive); under `COCC(=O)NNc1[nH]c(-c2ccc(OC)cc2)cc1C#N`, 98.6% (inactive); under `c1cc(C2CCCCC2)ccc1OCCCCCCN1CCNCC1`, 41.3% (inactive).
Same read-out and setting: next, `O=C(CCCC(=O)Nc1ccc(Cn2nnc3cc(Cl)c(Cl)cc32)cc1)Nc1ccc(CN2N=NC3C=C(Cl)C(Cl)=CC32)cc1` (stereo not drawn): 95.8% (inactive); `COc1cc(N)c2nccc(C)c2c1OC`: 107% (inactive).
Turning to `COc1ccc(Cn2cc3c(c2)-c2oncc2CC3)cc1OC`, the growth is 40.3% (inactive).
On the same count and under the same terms, next, `Brc1c(-c2ccncc2)nc2n1CCS2`: 102% (inactive); `CCc1c(C)c2ccc(OCC(=O)N=Nc3c(O)[nH]c4ccccc34)c(C)c2oc1=O`: 24% (inactive).
Still for that read-out and setting: under `Nc1ccc(N=Nc2ccccc2)c2cc(S(=O)(=O)O)ccc12` stands 107% (inactive); under `CC(C)CSc1nc(-c2ccc(F)cc2)c(C#N)c(N2CCCCC2)n1`, 90.5% (inactive).
The same measure, in the same setting: next, `Cc1ccc2c(O)c(O)cc(NC(C)CCCN)c2n1` (stereo not drawn): 87.4% (inactive); `CCn1cnc(C[C@H](NC(=O)[C@@H](NC(=O)Nc2cc(C(F)(F)F)cc(C(F)(F)F)c2)C(C)(C)C)C(=O)OC)c1`: -92.8% [100 µM] (active); `CC(C)OCC1CO1` (stereo not drawn): 101% (inactive).
With `COc1ccc(-c2nnc(SCC(=O)Nc3ccc(C(=O)/C=C/c4cc(OC)c(OC)c(OC)c4)cc3)n2-c2ccccc2)cc1OC`, the growth was 19.2% [100 µM] (inactive).
The same measure, in the same setting: next, `[N-]=[N+]=Nc1ncc(-c2ccc(C(F)(F)F)cc2)c(NC2CCCCCC2)n1`: 65% [100 µM] (inactive); `CC(C)(C)c1cc(C[P+](c2ccc(Cl)cc2)(c2ccc(Cl)cc2)c2ccc(Cl)cc2)cc(C(C)(C)C)c1O`: 105% (inactive).
The same measure, in the same setting: next, `O=C(OCC1CC2(Cl)C(Cl)=C(Cl)C1(Cl)C2(Cl)Cl)C1C(C(=O)OCC2CC3(Cl)C(Cl)=C(Cl)C2(Cl)C3(Cl)Cl)C2(Cl)C(Cl)=C(Cl)C1(Cl)C2(Cl)Cl` (stereo not drawn): 105% (inactive); `O=S(=O)(Cc1cccc2c(CS(=O)(=O)c3ccc(Cl)cc3)cccc12)c1ccc(Cl)cc1`: 97.3% (inactive).
The same measure, in the same setting: under `O=C(/C=C1\C(=O)N(Cc2ccccc2)c2ccccc21)c1ccc(OCCN2CCCCC2)cc1` stands 39.8% (inactive); under `CC(C)(C)C(=O)CCCCCCCC/C=C/CCCC(O)c1ccco1` (stereo not drawn), 93.6% (inactive).
As for `CC(=O)CCS(=O)c1ccccc1` (stereo not drawn), the growth was 108% (inactive).
Still for that read-out and setting: under `O=P(OCCCl)(OCCCl)C(O)c1ccccc1Cl` (stereo not drawn) stands 107% (inactive); under `CC1(C)C(O)NC(Cl)=C(C#N)C1(C#N)C#N` (stereo not drawn), 83% (inactive).
Regarding `COc1ccc(C(O)(c2ccccc2)C(C(=O)O)c2ccccc2)cc1` (stereo not drawn), the growth is 102% (inactive).
`O=C(O)CC1Cc2ccccc2C1C(=O)O` (stereo not drawn): the growth was 108% (inactive).
Consider `O=c1[nH]c(=S)[nH]c(O)c1/C=C1\C=Nc2ccccc21`, for which the growth was 96% (inactive).
With `O=C1NCCN1/N=C/c1c(Cl)nc2n1CCS2`, the growth was 102% (inactive).
As to `CCCC(=O)Nc1ccccc1C(=O)O`, the growth is 99.5% (inactive).
`CC(C)OC(=O)Nn1cnc2ccccc21`: the growth is 96.7% (inactive).
Same read-out and setting: under `O=C(NC1CCN(Cc2ccccc2)CC1)c1cc(-c2cccnc2)nc2ccc(Cl)cc12` stands 80.5% (inactive).
Still for that read-out and setting: next, `O=S(=O)(O)c1ccc2c(c1)Sc1cc(S(=O)(=O)O)ccc1O2`: 92.1% (inactive); `CCCCCc1ccnc(CC(=O)c2ccc(OC)cc2)c1`: 89.7% (inactive); `COc1ccc(-c2nc(SCC(C)C)nc(Nc3ccc([N+](=O)[O-])cc3)c2C#N)cc1`: 106% (inactive).
Still for that read-out and setting: under `COc1cc2ncnc(Nc3ccc4c(cnn4C(=O)Nc4ccccc4)c3)c2cc1OC` stands 105% (inactive).
As to `CCCCCSc1ccc2nc(NC(=O)OCC)sc2c1`, the growth was 64.3% (inactive).
Same read-out and setting: next, `COc1ccc(C2=C/C(=C\c3ccc(Cl)cc3)C(=O)NN2C(=S)NN)cc1`: 112% (inactive).

The subject of the next assay is OVCAR-4 ovarian. Described as above. The settings on record: 10 µM unless noted.
`CSc1nc(N)n2nccc2n1`: the growth is 103% (inactive).
`Cc1nnc(-c2cc3c(ccc4ccccc43)oc2=O)c2cn(-c3ccc(Cl)cc3)nc12`: the growth was 83.8% (inactive).
On the same count and under the same terms, under `COc1ccc(CNCCCN2C(=O)c3ccc4c5c(ccc(c35)C2=O)C(=O)N(CCCNCc2ccc(OC)c(OC)c2OC)C4=O)c(OC)c1OC` stands -97.3% (active).
Same read-out and setting: next, `CCCCCCCCCCCCOC(=N)N(C)C`: 117% (inactive).
The same measure, in the same setting: next, `COCC(=O)NNc1[nH]c(-c2ccc(OC)cc2)cc1C#N`: 127% (inactive).
For `c1cc(C2CCCCC2)ccc1OCCCCCCN1CCNCC1`, the growth was 41.6% (inactive).
On the same count and under the same terms, under `O=C(CCCC(=O)Nc1ccc(Cn2nnc3cc(Cl)c(Cl)cc32)cc1)Nc1ccc(CN2N=NC3C=C(Cl)C(Cl)=CC32)cc1` (stereo not drawn) stands 65.6% (inactive).
The same measure, in the same setting: next, `COc1cc(N)c2nccc(C)c2c1OC`: 94.4% (inactive); `COc1ccc(Cn2cc3c(c2)-c2oncc2CC3)cc1OC`: 43.4% (inactive).
Same read-out and setting: next, `Brc1c(-c2ccncc2)nc2n1CCS2`: 109% (inactive).
For `CCc1c(C)c2ccc(OCC(=O)N=Nc3c(O)[nH]c4ccccc34)c(C)c2oc1=O`, the growth was -21.7% (active).
On the same count and under the same terms, under `Nc1ccc(N=Nc2ccccc2)c2cc(S(=O)(=O)O)ccc12` stands 107% (inactive); under `CC(C)CSc1nc(-c2ccc(F)cc2)c(C#N)c(N2CCCCC2)n1`, 97.1% (inactive).
With `Cc1ccc2c(O)c(O)cc(NC(C)CCCN)c2n1` (stereo not drawn), the growth was 6.99% (active).
Still for that read-out and setting: under `CCn1cnc(C[C@H](NC(=O)[C@@H](NC(=O)Nc2cc(C(F)(F)F)cc(C(F)(F)F)c2)C(C)(C)C)C(=O)OC)c1` stands -82.7% [100 µM] (active); under `CC(C)OCC1CO1` (stereo not drawn), 115% (inactive); under `COc1ccc(-c2nnc(SCC(=O)Nc3ccc(C(=O)/C=C/c4cc(OC)c(OC)c(OC)c4)cc3)n2-c2ccccc2)cc1OC`, -49% [100 µM] (active).
On the same count and under the same terms, next, `[N-]=[N+]=Nc1ncc(-c2ccc(C(F)(F)F)cc2)c(NC2CCCCCC2)n1`: 28.9% [100 µM] (inactive).
Still for that read-out and setting: next, `CC(C)(C)c1cc(C[P+](c2ccc(Cl)cc2)(c2ccc(Cl)cc2)c2ccc(Cl)cc2)cc(C(C)(C)C)c1O`: 79.2% (inactive).
Take `O=C(OCC1CC2(Cl)C(Cl)=C(Cl)C1(Cl)C2(Cl)Cl)C1C(C(=O)OCC2CC3(Cl)C(Cl)=C(Cl)C2(Cl)C3(Cl)Cl)C2(Cl)C(Cl)=C(Cl)C1(Cl)C2(Cl)Cl` (stereo not drawn): the growth was 110% (inactive).
On the same count and under the same terms, next, `O=S(=O)(Cc1cccc2c(CS(=O)(=O)c3ccc(Cl)cc3)cccc12)c1ccc(Cl)cc1`: 100% (inactive); `O=C(/C=C1\C(=O)N(Cc2ccccc2)c2ccccc21)c1ccc(OCCN2CCCCC2)cc1`: -22.3% (active).
The same measure, in the same setting: next, `CC(C)(C)C(=O)CCCCCCCC/C=C/CCCC(O)c1ccco1` (stereo not drawn): 104% (inactive); `CC(=O)CCS(=O)c1ccccc1` (stereo not drawn): 106% (inactive); `O=P(OCCCl)(OCCCl)C(O)c1ccccc1Cl` (stereo not drawn): 111% (inactive).
On the same count and under the same terms, next, `CC1(C)C(O)NC(Cl)=C(C#N)C1(C#N)C#N` (stereo not drawn): 107% (inactive); `COc1ccc(C(O)(c2ccccc2)C(C(=O)O)c2ccccc2)cc1` (stereo not drawn): 98% (inactive).
As to `O=C(O)CC1Cc2ccccc2C1C(=O)O` (stereo not drawn), the growth was 113% (inactive).
Same read-out and setting: next, `O=c1[nH]c(=S)[nH]c(O)c1/C=C1\C=Nc2ccccc21`: 91.9% (inactive).
For the compound `O=C1NCCN1/N=C/c1c(Cl)nc2n1CCS2`, the growth is 113% (inactive).
`CCCC(=O)Nc1ccccc1C(=O)O`: the growth is 101% (inactive).
For `CC(C)OC(=O)Nn1cnc2ccccc21`, the growth is 126% (inactive).
In the case of `O=C(NC1CCN(Cc2ccccc2)CC1)c1cc(-c2cccnc2)nc2ccc(Cl)cc12`, the growth was 70.5% (inactive).
Still for that read-out and setting: next, `O=S(=O)(O)c1ccc2c(c1)Sc1cc(S(=O)(=O)O)ccc1O2`: 110% (inactive).
For the compound `CCCCCc1ccnc(CC(=O)c2ccc(OC)cc2)c1`, the growth is 76.5% (inactive).
Still for that read-out and setting: next, `COc1ccc(-c2nc(SCC(C)C)nc(Nc3ccc([N+](=O)[O-])cc3)c2C#N)cc1`: 37.5% (inactive); `COc1cc2ncnc(Nc3ccc4c(cnn4C(=O)Nc4ccccc4)c3)c2cc1OC`: 88.5% (inactive).
For `CCCCCSc1ccc2nc(NC(=O)OCC)sc2c1`, the growth was 28.7% (inactive).
For the compound `COc1ccc(C2=C/C(=C\c3ccc(Cl)cc3)C(=O)NN2C(=S)NN)cc1`, the growth is 90% (inactive).

For the origin of these results see PubChem BioAssay (NCI).
